# From PubChem BioAssay (NCI)
# Values joined by “and” are separate entries in the source; they are usually repeats but may differ in a detail not shown here. Equal entries are not always repeated. About 83,000 compounds went through this panel and 20% of them were active in at least one assay; those are over-represented in the sample as a whole.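 Testing used 96-well plates and a 48-hour single-concentration exposure. Example: -40 means 40% of the starting cells died.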 A number with no mark means an inactive call. Active and inactive are the calls of the source. Rule for the calls: active = growth percent below 10; inactive = the rest.
# System: KM12 colon
# Assay: NCI-60 one-dose screen, 48 h (100 = growth as untreated, 0 = no growth, -100 = all killed)
# Details: 10 µM unless noted
row,Compound,growth
1,CCN(C(=O)CN1C(=O)/C(=C/c2ccco2)SC1=S)C1CCS(=O)(=O)C1 (stereo unspecified),103%
2,CC[C@@]12CC(C(=O)OC)=C3Nc4cc5c(cc4[C@@]34CCN(C[C@H]3O[C@H]31)[C@@H]24)[C@@H]1[C@H](O5)[C@@H](O)[C@@]2(CC)CC(C(=O)OC)=C3Nc4cc(O)ccc4[C@@]34CCN1[C@@H]24,-46.6% (active)
3,CN(C)CCCc1ccc(Nc2cnn(C)c(=O)c2Cl)cc1,111%

# System: MDA-MB-468 breast
# Assay: as above
# Details: 10 µM unless noted
row,Compound,growth
1,O=C(CSc1nnc(-c2ccc(-c3nc4ccccc4[nH]3)cc2)o1)Nc1ccc(Br)cc1,67.3%
2,COc1ccc2c(c1)N=c1c-2cc2c(O)[nH]c(=S)n2c1=O,-25.9% (active)
3,CN(C(=O)CN1C(=O)/C(=C/c2ccco2)SC1=S)C1CCS(=O)(=O)C1 (stereo unspecified),72%
4,CCOc1ccc2[nH]c(=O)c(C(c3nnnn3CC3CCCO3)N3CCN(Cc4ccccc4)CC3)cc2c1 (stereo unspecified),72.4%
5,N#CC1=C(c2cccs2)Nc2c(c(-c3ccccc3)nn2-c2ccccc2)C12C(=O)Nc1ccc(Cl)cc12 (stereo unspecified),-22.1% (active)
6,COc1ccc(-c2nc3ccccc3n2CC(=O)N=Nc2c(O)[nH]c3ccc(OC)cc23)cc1,52.4%
7,O=C(NC(=S)N1CCN(c2ncnc3c2cnn3-c2ccccc2)CC1)c1ccc(Br)cc1,78%
8,COc1c(B(O)O)cc(F)cc1-c1nc2ccc3[nH]ncc3c2c2c1COCC2,41.9%
9,CC1=C(C(=O)Nc2ccccc2)C(c2cccc(Cl)c2Cl)n2c(nc3ccccc32)N1 (stereo unspecified),-32.2% (active)
10,CC(Nc1ncnc2ccc(-c3ccc4oc(N)nc4c3)cc12)c1ccccc1 (stereo unspecified),-78.4% (active)
11,CNc1nc2ccccc2n2c(-c3ccc(O)c(O)c3)cnc12,5.66% (active)
12,COc1cc(/C=C/C(=O)c2cnn(-c3cc(=O)[nH]c4ccc(Br)cc34)c2C)cc(OC)c1OC,-80.6% (active)
13,COc1ccc(/C=C/C(=O)c2ccc(OC)c(S(N)(=O)=O)c2)c(C(F)(F)F)c1,7.25% (active)
14,COc1ccc(S(=O)(=O)Nc2ccc(-c3ccc4c(c3)NC(=O)/C4=C\c3ccc[nH]3)cc2)cc1OC,-56.2% (active)
15,COC(=O)c1ccc(-c2c(-c3ccccc3)c(F)c3oc(C(=O)OC)c(N)c3c2-c2ccccc2)cc1,84%
16,O=C(COc1ccc(/C=C2/C(=O)Nc3ccc(Cl)cc32)cc1)Nc1ccc(Br)cc1,38.4%
17,O=C(CSc1nc2ccccc2c(=O)[nH]1)NNC(=O)c1ccccc1Cl,137%
18,COc1ccc2[nH]cc(-c3cc4nc(-c5cn(C)c6ncccc56)cc(N)n4n3)c2c1,-75.9% (active)
19,COc1cc2cc(C(=O)N3C[C@@H](CCl)c4c3cc(OC(=O)N(CCC(=O)N3CCN(C)CC3)C3CCCCC3)c3ccccc43)[nH]c2c(OC)c1OC,-91.8% (active)

row,Compound,growth
1,CC[C@]12C=CCN3CC[C@@]4(c5ccc(OC)cc5N(C)[C@H]4[C@@](O)(C(=O)OC)[C@@H]1OC(=O)CCCC[P+](c1ccc(F)cc1)(c1ccc(F)cc1)c1ccc(F)cc1)[C@@H]32,-74.6% (active)
2,O=C(Nc1nc2ccc([N+](=O)[O-])cc2s1)Nc1ccccc1F,-15.4% (active)
3,O=C1C=CC(=CC=C2N(Cc3ccc4ccccc4c3)c3ccccc3N2Cc2ccc3ccccc3c2)C=C1,-48.9% (active) and -28.9% (active)
4,O=c1[nH]c2ccccc2cc1COc1ccc(Nc2nccc(-c3ccc(Cl)cc3)n2)cc1,89.6%
5,CC1=C(C(=O)Nc2ccccc2)C(c2ccc3ccccc3c2)n2c(nc3ccccc32)N1 (stereo unspecified),17.9%
6,O=C1CC(c2ccc(I)cc2)OC2C=Cc3ccccc3C12 (stereo unspecified),123%
7,COc1ccc(C(=O)/C=C/c2ccc3c(c2)OCCO3)cc1S(N)(=O)=O,80.7%
8,O=C(Cn1c(-c2ccccc2)nc2ccccc21)N=Nc1c(O)[nH]c2ccc(Br)cc12,-53.4% (active)
9,Cn1cc(-c2cc3nc(-c4cn(C)c5ncc(Br)cc45)cc(N)n3n2)c2cc(F)ccc21,-47.4% (active)
10,O=C1Nc2ccccc2/C1=C/C(=O)c1cc2ccccc2oc1=O,54.4%
11,CCC(=O)c1c2c(c3ccc4c5ccccc5ccc4n13)C(=O)c1ccccc1C2=O,88.6%
12,COc1ccc(C(=O)NNC(=O)CSc2nc3sc4c(c3c(=O)n2-c2ccc(Cl)cc2)CCCC4)cc1,88.3%
13,Cc1nc2sccn2c1-c1nnc(SCC(C)C)o1,4.49% (active)
14,COc1ccc([C@H]2C(C(=O)c3ccc(Cl)cc3)C3(N[C@@H]2c2ccccc2)C(=O)Nc2ccccc23)cc1 (stereo partly specified),28.5%
15,CN(C)CCCNC(=S)Nc1ccc(/C=C/c2ccc(Cl)cc2)cc1,-88.7% (active)
16,COc1ccc2[nH]c(=O)c(CSc3ccccc3Nc3nccc(-c4ccc(Cl)cc4)n3)cc2c1,17.3%
17,CCN(C(=O)CN1C(=O)/C(=C/c2ccco2)SC1=S)C1CCS(=O)(=O)C1 (stereo unspecified),61%
18,CC[C@@]12CC(C(=O)OC)=C3Nc4cc5c(cc4[C@@]34CCN(C[C@H]3O[C@H]31)[C@@H]24)[C@@H]1[C@H](O5)[C@@H](O)[C@@]2(CC)CC(C(=O)OC)=C3Nc4cc(O)ccc4[C@@]34CCN1[C@@H]24,-78.5% (active)
19,CN(C)CCCc1ccc(Nc2cnn(C)c(=O)c2Cl)cc1,82.8%
